PubChem BioAssay AID1159580 (chemical genetic matrix, 2015)
The whole screen tested about 5,500 compounds, of which about 2,000 (36%) were called active. Inconclusive results (about 18%) are left out. No stated cut-off is given here; in the data, active means normalized growth mostly below about 0.91 (no sharp cut-off); inconclusive means no clear call, values can overlap the other calls; inactive means mostly above about 0.92. This is one part of the list.

Assay: chemical genetic growth profiling, strain panel (AID 1159580);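 further: tested at 20 µM; growth read once vehicle control cultures reached saturation at 30 °C; 1 = growth at the plate median or of vehicle wells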
Conditions: growth OD

Measured: normalized growth

Cc1ccccc1N1C(=O)c2cc(S(N)(=O)=O)c(Cl)cc2NC1C (stereo not drawn)
inactive: S. cerevisiae deletion strains, locus YKL009W, strain mrt4, stronger effect = lower value 1.01 | S. cerevisiae deletion strains, locus YKL068W, stronger effect = lower value 0.982 | S. cerevisiae deletion strains, locus YKL085W, strain MDH1 (second series), stronger effect = lower value 1.03 | S. cerevisiae deletion strains, locus YKL085W, strain MDH1, stronger effect = lower value 1.03 | S. cerevisiae deletion strains, locus YKL160W, strain elf1, stronger effect = lower value 0.969 | S. cerevisiae deletion strains, locus YKL190W, strain CNB1, stronger effect = lower value 0.994 | S. cerevisiae deletion strains, locus YKR001C, strain vps1, stronger effect = lower value 0.988 | S. cerevisiae deletion strains, locus YKR026C, strain gcn3, stronger effect = lower value 0.94 | S. cerevisiae deletion strains, locus YKR091W, strain srl3, stronger effect = lower value 0.984 | S. cerevisiae deletion strains, locus YLL001W, strain dnm1, stronger effect = lower value 0.969 | S. cerevisiae deletion strains, locus YLL026W, stronger effect = lower value 1 | S. cerevisiae deletion strains, locus YLL041C, strain sdh2, stronger effect = lower value 0.988 | S. cerevisiae deletion strains, locus YLR027C, strain aat2, stronger effect = lower value 0.987 | S. cerevisiae deletion strains, locus YLR039C, strain RIC1, stronger effect = lower value 0.974 | S. cerevisiae deletion strains, locus YLR058C, strain SHM2, stronger effect = lower value 0.987 | S. cerevisiae deletion strains, locus YLR102C, strain apc9, stronger effect = lower value 0.989 | S. cerevisiae deletion strains, locus YLR113W, strain HOG1, stronger effect = lower value 0.985 | S. cerevisiae deletion strains, locus YLR221C, strain rsa3, stronger effect = lower value 0.986 | S. cerevisiae deletion strains, locus YLR258W, strain gsy2, stronger effect = lower value 0.969 | S. cerevisiae deletion strains, locus YLR262C, strain YPT6 (second series), stronger effect = lower value 0.96 | S. cerevisiae deletion strains, locus YLR262C, strain YPT6, stronger effect = lower value 1.01 | S. cerevisiae deletion strains, locus YLR268W, strain sec22, stronger effect = lower value 0.995 | S. cerevisiae deletion strains, locus YLR320W, strain mms22, stronger effect = lower value 1.04 | S. cerevisiae deletion strains, locus YLR330W, strain CHS5, stronger effect = lower value 0.99 | S. cerevisiae deletion strains, locus YLR342W, strain FKS1 (second series), stronger effect = lower value 0.971 | S. cerevisiae deletion strains, locus YLR342W, strain FKS1, stronger effect = lower value 0.983 | S. cerevisiae deletion strains, locus YLR357W, strain rsc2, stronger effect = lower value 0.949 | S. cerevisiae deletion strains, locus YLR370C, strain arc18, stronger effect = lower value 0.98 | S. cerevisiae deletion strains, locus YLR371W, strain rom2, stronger effect = lower value 0.993 | S. cerevisiae deletion strains, locus YLR384C, strain iki3, stronger effect = lower value 0.961 | S. cerevisiae deletion strains, locus YLR418C, strain cdc73, stronger effect = lower value 0.98 | S. cerevisiae deletion strains, locus YML016C, strain PPZ1, stronger effect = lower value 0.985 | S. cerevisiae deletion strains, locus YML032C, strain rad52, stronger effect = lower value 0.994 | S. cerevisiae deletion strains, locus YML120C, strain ndi1, stronger effect = lower value 1 | S. cerevisiae deletion strains, locus YML124C, strain tub3, stronger effect = lower value 0.978 | S. cerevisiae deletion strains, locus YMR058W, strain fet3, stronger effect = lower value 0.988 | S. cerevisiae deletion strains, locus YMR078C, strain ctf18, stronger effect = lower value 0.984 | S. cerevisiae deletion strains, locus YMR125W, strain sto1, stronger effect = lower value 0.921 | S. cerevisiae deletion strains, locus YMR129W, stronger effect = lower value 0.997 | S. cerevisiae deletion strains, locus YMR205C, strain PFK2, stronger effect = lower value 0.982 | S. cerevisiae deletion strains, locus YMR223W, strain ubp8, stronger effect = lower value 0.993 | S. cerevisiae deletion strains, locus YMR231W, strain pep5, stronger effect = lower value 0.974 | S. cerevisiae deletion strains, locus YMR263W, strain SAP30, stronger effect = lower value 1.01 | S. cerevisiae deletion strains, locus YMR307W, strain GAS1, stronger effect = lower value 0.888 | S. cerevisiae deletion strains, locus YNL067W, strain RPL9B, stronger effect = lower value 1.01 | S. cerevisiae deletion strains, locus YNL071W, strain lat1, stronger effect = lower value 1.01 | S. cerevisiae deletion strains, locus YNL128W, strain TEP1, stronger effect = lower value 0.97 | S. cerevisiae deletion strains, locus YNL183C, strain NPR1, stronger effect = lower value 0.93 | S. cerevisiae deletion strains, locus YNL209W, strain ssb2, stronger effect = lower value 0.994 | S. cerevisiae deletion strains, locus YNL233W, strain BNI4, stronger effect = lower value 1.01 | S. cerevisiae deletion strains, locus YNL248C, strain rpa49, stronger effect = lower value 0.909 | S. cerevisiae deletion strains, locus YNL250W, strain rad50, stronger effect = lower value 0.98 | S. cerevisiae deletion strains, locus YNL271C, strain bni1, stronger effect = lower value 0.983 | S. cerevisiae deletion strains, locus YNL298W, strain CLA4, stronger effect = lower value 0.996 | S. cerevisiae deletion strains, locus YNL307C, strain MCK1, stronger effect = lower value 0.996 | S. cerevisiae deletion strains, locus YNL322C, strain KRE1 (second series), stronger effect = lower value 0.98 | S. cerevisiae deletion strains, locus YNR049C, strain mso1, stronger effect = lower value 0.992 | S. cerevisiae deletion strains, locus YNR052C, strain pop2, stronger effect = lower value 0.995 | S. cerevisiae deletion strains, locus YOL006C, strain TOP1, stronger effect = lower value 0.997 | S. cerevisiae deletion strains, locus YOL012C, strain htz1 0.785 | S. cerevisiae deletion strains, locus YOL147C, strain pex11, stronger effect = lower value 0.987 | S. cerevisiae deletion strains, locus YOR001W, strain rrp6, stronger effect = lower value 0.957 | S. cerevisiae deletion strains, locus YOR061W, strain CKA2, stronger effect = lower value 0.993 | S. cerevisiae deletion strains, locus YOR069W, strain VPS5, stronger effect = lower value 0.986 | S. cerevisiae deletion strains, locus YOR070C, strain gyp1, stronger effect = lower value 0.999 | S. cerevisiae deletion strains, locus YOR080W, strain dia2, stronger effect = lower value 0.961 | S. cerevisiae deletion strains, locus YOR083W, strain WHI5, stronger effect = lower value 0.986 | S. cerevisiae deletion strains, locus YOR106W, strain vam3, stronger effect = lower value 0.957 | S. cerevisiae deletion strains, locus YOR136W, strain idh2, stronger effect = lower value 0.99 | S. cerevisiae deletion strains, locus YOR144C, strain elg1, stronger effect = lower value 0.987 | S. cerevisiae deletion strains, locus YOR184W, strain ser1, stronger effect = lower value 1.01 | S. cerevisiae deletion strains, locus YOR231W, strain MKK1, stronger effect = lower value 0.974 | S. cerevisiae deletion strains, locus YOR265W, strain rbl2, stronger effect = lower value 0.995 | S. cerevisiae deletion strains, locus YOR270C, strain vph1, stronger effect = lower value 0.938 | S. cerevisiae deletion strains, locus YOR290C, strain snf2, stronger effect = lower value 0.995 | S. cerevisiae deletion strains, locus YOR316C, strain cot1, stronger effect = lower value 0.983 | S. cerevisiae deletion strains, locus YPL051W, strain arl3, stronger effect = lower value 1.01 | S. cerevisiae deletion strains, locus YPL078C, strain atp4, stronger effect = lower value 0.957 | S. cerevisiae deletion strains, locus YPL106C, strain sse1, stronger effect = lower value 0.956 | S. cerevisiae deletion strains, locus YPL240C, strain hsp82, stronger effect = lower value 0.986 | S. cerevisiae deletion strains, locus YPL241C, strain CIN2, stronger effect = lower value 0.992 | S. cerevisiae deletion strains, locus YPL256C, strain CLN2, stronger effect = lower value 0.954 | S. cerevisiae deletion strains, locus YPR119W, strain clb2, stronger effect = lower value 0.987 | S. cerevisiae deletion strains, locus YPR141C, strain kar3, stronger effect = lower value 0.975 | S. cerevisiae deletion strains, locus YPR163C, strain tif3, stronger effect = lower value 0.981 | S. cerevisiae deletion strains, locus YPR167C, strain met16, stronger effect = lower value 0.992 | S. cerevisiae deletion strains, strain wtn01, stronger effect = lower value 0.991 | S. cerevisiae strains, strain wild type, stronger effect = lower value 0.943
